Compound activity (PubChem BioAssay)
Compounds with a hit are over-represented: about 5.7% of the library has one in this group of screens.
Gal4-VP16 FLuc – VP16 counterscreen qHTS for inhibitors of ROR gamma transcriptional activity; Drosophila S2 Gal4-VP16 UAS-luciferase, luminescence, 20 h; 310,000 tested, 3.5% active; Potency, µM (highest dose often 53.6 µM), for the others: at the top dose activity, negative = inhibition, actives largely listed as inhibitors;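 note: Gal4-VP16 expression switched on by copper sulfate through the metallothionein promoter; nearly all actives have a fitted effect of over 50% in size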
NPSR antag – qHTS Assay for Antagonists of the Neuropeptide S Receptor: cAMP Signal Transduction. Q6W5P4. CHO-NPSR cells, cAMP TR-FRET, antagonist mode. Potency, µM (titrated, usually from 38.3 µM), for inactives: at the top dose activity change, negative = inhibition, most hits filed as inhibitors. 220,000 tested, 1% active. AID 1461, 2008; note: nearly all actives have a fitted effect of over 50% in size
Target sequence (Q6W5P4 whole entry, looked up): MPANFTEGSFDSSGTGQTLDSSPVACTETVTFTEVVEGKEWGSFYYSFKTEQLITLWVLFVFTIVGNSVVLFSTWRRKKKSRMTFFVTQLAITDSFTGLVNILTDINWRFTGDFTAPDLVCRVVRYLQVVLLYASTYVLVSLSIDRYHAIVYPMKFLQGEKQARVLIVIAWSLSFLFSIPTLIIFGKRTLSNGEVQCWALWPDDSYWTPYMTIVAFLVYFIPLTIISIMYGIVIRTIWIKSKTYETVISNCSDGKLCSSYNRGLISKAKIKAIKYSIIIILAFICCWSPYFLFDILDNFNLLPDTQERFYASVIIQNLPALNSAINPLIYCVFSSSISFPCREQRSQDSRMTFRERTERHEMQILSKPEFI
B2AR arrestin – qHTS assay of beta-arrestin-biased ligands of beta2-adrenergic receptor. 330,000 tested, 0.02% active. Potency, µM (highest dose often 46.1 µM), inactives show at the top dose activation, most hits filed as activators. beta-arrestin recruitment to beta2AR, cell-based reporter. AID 492947, 2010;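 note: 0% = DMSO controls and full agonism = EC100 isoproterenol or metaproterenol; nearly all actives have a fitted effect of over 65% in size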
RORgamma inh – qHTS for inhibitors of ROR gamma transcriptional activity. Nuclear receptor ROR-gamma (Mus musculus), P51450. Drosophila S2 Gal4-RORgamma UAS-luciferase reporter, 20 h. Potency, µM (highest dose often 53.6 µM), without a hit: at the highest dose activity change, negative = inhibition, hits mostly inhibitors. 310,000 tested, 5.4% active. AID 2551, 2010; note: nearly all actives have a fitted effect of over 60% in size
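A Gal4/UAS one-hybrid system in insect cells: metallothionein-promoter Gal4–ROR gamma fusion plus Photinus luciferase reporter. Copper sulfate 700 uM final, 20 hr ambient incubation, luminescent detection after 10 min with reagent.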
Numbers without * were called inactive; ? = inconclusive; nt = no result given; [ ] = remark or other dose. Calls come from the whole dose curve; as a rule, active = well fitted curve in the direction sought with a large enough effect; inconclusive = small, poorly fitted or top-dose-only effect, or another doubt; inactive = no such curve, though single readings can be large; an effect the other way counts as inactive or inconclusive. Unless noted, % is set by controls: 0 for no effect and ±100 for the full control effect; potency is the fitted concentration of half-maximal effect.

SMILES	Gal4-VP16 FLuc	NPSR antag	B2AR arrestin	RORgamma inh
COc1ccc(N2CCN(CCNC(=O)c3ccc4nc5ccccc5c(=O)n4c3)CC2)cc1	-0.3%	nt	-1.3%	-2.8%
Cc1ccc(C(=O)NCC(=O)OCCCOC(=O)CNC(=O)c2ccc(C)c(C)c2)cc1C	nt	nt	0.4%	nt
Cc1ccc(-c2nc3ccccc3n2C)o1	?	-5.5%[46.1 µM]	-0.2%	11.2µM*
CC(=O)O[C@H]1C2=CO[C@H](C)[C@H]3[C@H]4C5=C([C@H](O)[C@H]6O[C@@H]6C5=O)[C@H](O[C@H]4C)[C@@]23C(=O)[C@H]2O[C@@H]21	-4.1%[10 µM]	nt	nt	?
CCCCN=C1NN=C(c2ccc3c(c2)OCCO3)CS1	7.94µM*	-14.4%	2.5%	4.47µM*
CC(C)c1nc2ccccn2c1NC1CCCCC1	?	-9.0%[46.1 µM]	0.0%	5.01µM*
CCc1nnc(NC(=O)c2ncc(Cl)c(Cl)c2Cl)s1	3.98µM*	nt	-0.6%	3.16µM*
COc1ccccc1NC(=S)N(Cc1ccc(C)cc1)Cc1cccnc1	4.3%[10 µM]	-44.0%	0.2%	7.94µM*
S=c1[nH]nc(-c2ccc(Cl)cc2Cl)n1-c1ccc(Cl)cc1	?	nt	-0.1%	6.31µM*
CCN(CC(=O)Nc1c(F)cccc1F)C(=O)CN(C)S(=O)(=O)c1ccc(F)cc1	nt	nt	-0.3%	nt
CC(=O)CC(c1ccccc1)S(=O)(=O)c1ccc([N+](=O)[O-])cc1 (stereo not given)	3.7%	nt	-1.2%	-16.4%
O=C(O)c1csc(N/N=C/c2ccc(Br)cc2)n1	5.01µM*	12.8%	-0.9%	2.51µM*
CC(=O)Nc1ccn(C2OC(C(COC(C)=O)NC(=O)C(CCCCNC(=O)OCc3ccccc3)NC(=O)OC(C)(C)C)C(OC(C)=O)C2OC(C)=O)c(=O)n1 (stereo not given)	-6.7%	nt	nt	-22.8%
COC(=O)[C@@H]1C[C@H]1[C@@H](NS(=O)(=O)c1ccc(-c2ccccc2)cc1)c1ccccc1	-8.0%	nt	nt	34.8%
Cc1cc(-c2n[nH]c(=S)n2/N=C/C(Cl)=C/c2ccccc2)n[nH]1	?	-59.6%	?	8.91µM*
Cc1ccc(N2C(=O)c3ccc(C(=O)N4CCN(c5cccc(C)c5C)CC4)cc3C2=O)cc1	20µM*	-11.6%[46.1 µM]	-0.2%	?
C=C1C(=O)O[C@H]2C[C@]3(C)C([C@@H](OC(=O)/C(C)=C/C)[C@H]12)[C@](C)(O)CC[C@H]3O (stereo not given in full)	?	nt	-0.1%	11.2µM*
O=C(CCCc1nc(-c2ccccc2)no1)Nc1cccnc1	?	-0.9%[7.67 µM]	-0.3%	-16.6%[10 µM]
CCOC(=O)c1c(C)[nH]c(=S)c(C#N)c1-c1ccc(Cl)cc1	?	-7.3%	-1.0%	11.2µM*
O=C(/C=C/c1ccc(F)cc1)NC(=S)N1CCCCC1c1cccnc1 (stereo not given)	?	8.1%	-0.6%	5.01µM*
C[C@]12C(=O)N(c3ccc(Br)cc3)C(=O)N1[C@H]1c3ccccc3OC[C@@H]1[C@H]2c1ccccc1	nt	nt	0.0%	nt
CC1C(c2ccccc2)N(C)C(c2ccccc2)C(C)C1(O)C#Cc1ccccc1 (stereo not given)	?	-53.5%	-0.6%	15.8µM*
Cc1ccccc1C(=O)NC(=S)Nc1ccccc1N1CCCC1	-25.9%[10 µM]	-54.7%	0.3%	7.08µM*
O=C(Nc1nnc(C2CC2)o1)c1ccc(S(=O)(=O)N2CCCc3ccccc32)cc1	0.708µM*	-7.8%[46.1 µM]	-0.8%	0.316µM*
O=C(/C=C/c1ccnc2ccccc12)c1cccs1	14.1µM*	?	-0.3%	?
SMILES	Gal4-VP16 FLuc	NPSR antag	B2AR arrestin	RORgamma inh
Cc1cc(C)cc(NS(=O)(=O)c2c(C(=O)N3CCOCC3)c(C)n(C)c2C)c1	-4.6%	nt	-0.3%	-8.2%
CCOC(=O)c1ccc(NC(=O)c2nc[nH]c2C(=O)N(CC)CC)cc1	?	-1.7%	-0.1%	11.2µM*
O=C(/C=C/c1ccccc1)Oc1cccc2cccnc12	4.47µM*	?	?	0.708µM*
N[C@@H](Cc1cc(CP(=O)(O)O)cc(-c2ccccc2Cl)c1)C(=O)O	-6.5%	nt	nt	1.3%
O=C(Nc1ccccn1)C(=O)Nc1ccccn1	12.6µM*	-6.4%	5.1%	10µM*
CC(C)C(=O)N1CCN(c2ccccc2NC(=O)c2ccco2)CC1	9.5%	nt	-0.1%	-16.2%
S=C(NCCc1ccccc1)N/N=C/C1CCCCC1	5.62µM*	-43.6%	7.9%	1.41µM*
CCNc1c(C(=O)O)ccc2c1C(=O)c1ccccc1C2=O	12.6µM*	-38.6%	-1.0%	?
Oc1c(C(Nc2cccc(C(F)(F)F)c2)c2ccncc2)ccc2cccnc12 (stereo not given)	5.62µM*	-25.2%	0.9%	3.98µM*
COc1cccc(C(=O)Nc2nc3c(s2)CN(C)CC3)c1	12.6µM*	-7.2%[46.1 µM]	-4.4%	14.6%
Cc1nn(-c2ccc(F)cc2)c(Cl)c1C(=O)NCC1CCCO1 (stereo not given)	nt	nt	0.9%	nt
COC1=C(OC)C(=O)c2ccccc2C1=O	nt	9.9%[46.1 µM]	nt	nt
